Laboratory results published in PubChem BioAssay.
Calls of active or inactive are those of the source.

Assay: basal S. cerevisiae growth modulation, no modifier, primary screen, OD600, strain BY4716, 24 h, basal condition (AID 1173)
Conditions: OD600, 24 h, higher = more signal, called active from +8 up or from −8 down

z-score, inactive:
COCC(=C=CC[C@@H](O)c1cccc(OCCO)c1)C[C@@H](O)c1ccccn1 -0.449
C[C@@]1([C@@H](NC(=O)c2ccc(-c3ccccc3)cc2)c2ccc(Cl)cc2)C[C@H]1C1CCCCC1 1.52
CCc1cccc(NC(=O)O[C@H]2[C@H](OC(=O)Nc3ccccc3-c3ccccc3)[C@@H](OC(=O)Nc3ccccc3-c3ccccc3)[C@@H](OC)O[C@@H]2CO)c1 0.972
C=C[C@H](CO[Si](CC)(CC)CC)N(Cc1ccc(OC(C)=O)c(OC)c1)S(=O)(=O)c1ccc(Br)cc1 -0.128
C[C@H]1NC(=O)[C@@]23C(=O)N[C@@H](Cc4ccccc4)C2[C@H](C)[C@@]2(C)O[C@H]2C3/C=C/C/C=C\CNC(=O)[C@@H]2CCCN2C1=O (stereo not given in full) -0.704
CCS[C@H]1[C@@H](C(=O)O)[C@H](c2ccc(C)cc2)N(S(=O)(=O)c2ccc(C)cc2)[C@@H]1CC 0.788
COCCOC(=O)N1C(=O)[C@@]2(c3ccccc31)[C@H](C(=O)N1CCc3cc(OC)c(OC)cc3C1)[C@H]1C(=O)O[C@H](c3ccccc3)[C@H](c3ccccc3)N1[C@@H]2c1ccc(OCCO)cc1 1.26
[N-]=[N+]=Nc1ccccc1[C@H]1OC(c2ccc(OCCCO)cc2)=N[C@@]1(CCS(=O)(=O)c1ccccc1)C(=O)NCC(O)CO (stereo not given in full) -0.484
[N-]=[N+]=NCc1ccccc1[C@@H]1OC(c2ccc(OCCCO)cc2)=N[C@]1(Cc1ccccc1)C(N)=O -2.19
C=C(CCCC)C(=O)CC[C@@H](OC(=O)c1ccccc1-c1ccccc1C(=O)O)c1ccc(OCCO)cc1 -1.78
O=C(CS)NCCCCCCNC(=O)[C@@H]1C[C@@H]2C(=O)N[C@@H](Cc3ccccc3)C(=O)N2[C@@H]1c1cccc(OCCO)c1 0.49
CC(C)C(O)C1C=CC2C(=O)N(c3ccccc3)C(=O)C2N1Nc1ccc([N+](=O)[O-])cc1 (stereo not given) -0.539
CC(C)N1C(=O)[C@@]2(Cc3ccccc31)c1ccccc1C(=O)N(Cc1ccccc1Cl)[C@H]2c1ccc(CO)cc1 -1.87
C=CCC(OC(C)=O)[C@@H]1[C@@H](N(Cc2cc3ccccc3o2)C(=O)c2cccc3ccccc23)c2cc(OCCCO)ccc2N1C(=O)c1ccc(-c2ccccc2)cc1 (stereo not given in full) -0.356
C=CCC(OC(C)=O)[C@@H]1[C@@H](N(Cc2ccc(-c3ccccc3)cc2)C(=O)Cc2ccc(OC)cc2)c2cc(OCCCO)ccc2N1C(=O)Cc1ccc2ccccc2c1 (stereo not given in full) -0.34
Cc1ccc(S[C@]2(C(=O)O)CC(=O)N(C(C)C)[C@@H]2c2ccc(CO)cc2I)cc1 -4.89
O=C1O[C@@H](c2ccccc2)[C@@H](c2ccccc2)N2[C@@H](c3ccccc3OCCO)[C@]3(C(=O)Nc4ccc(C#CC5=CCCCC5)cc43)[C@@H](C(=O)N3CCCCCCC3)[C@H]12 0.98
O=C1OCCC/C=C\[C@H]2OC34C=CCN(Cc5ccccc5)C(=O)[C@H]3N(CCCO)C(=O)[C@@H]4C12 (stereo not given in full) 1.29
COC(=O)[C@@]1(Cc2ccc(OC)cc2)[C@H]2c3cc(C(=O)N(C)C)n(Cc4ccc(S(C)(=O)=O)cc4)c3C[C@H]2CN1C(=O)c1ccccc1 0.0274
CC(C)C[C@@H]1NC(=O)[C@H](C(C)C)NC(=O)[C@@]23C(=O)N[C@@H](Cc4ccccc4)C2[C@H](C)[C@@]2(C)O[C@H]2C3/C=C/CC/C=C/CNC1=O (stereo not given in full) -0.399
COCCOC(=O)N1C(=O)[C@@]2(c3ccccc31)[C@H](c1ccc(O)cc1)N1[C@H](c3ccccc3)[C@H](c3ccccc3)OC(=O)[C@H]1[C@@H]2C(=O)Nc1nc2ccccc2s1 0.183
CC(C)OC(=O)C=C1C[C@@H](c2ccccn2)O[C@@H](c2ccccn2)O1 -1.97
COC(=O)[C@@]1(Cc2ccc(F)cc2)[C@H]2c3cc(C(=O)N(C)C)n(Cc4ccc(Cl)c(C(F)(F)F)c4)c3C[C@H]2CN1C(=O)c1ccccc1 0.359
CC(C)(C)OC(=O)CC[C@]1(C(=O)N2CCOCC2)N=C(c2ccc(OCCCO)cc2)O[C@H]1c1ccccc1N=[N+]=[N-] -0.515
C=C(C(=O)CC[C@@H](OC(=O)c1cccnc1)c1ccccc1OCCO)C(C)C -1.51
NCCCCCCNC(=O)[C@@H]1C[C@@H]2C(=O)NCC(=O)N2[C@@H]1c1ccc(O)cc1 0.333
CCCCCCc1nc(-c2cc(C)c(OC)c(C)c2)cc2c1[Si](C(C)C)(C(C)C)OC2 -1.09
C=CCOC(=O)[C@@H]1[C@H]2C(=O)O[C@H](c3ccccc3)[C@H](c3ccccc3)N2[C@H](c2ccc(OCCOC(=O)[C@H]3C[C@H]4C(=O)N5CCC[C@H]5C(=O)N4[C@H]3c3ccc(O)cc3)cc2)[C@@]12C(=O)Nc1ccc(I)cc12 0.148
O=C(N1CCCCC1)[C@]1(Cc2ccccc2)N=C(c2ccc(OCCCO)cc2)O[C@@H]1c1ccccc1 -1.88
CCOC(=O)[C@H]1C/C=C/C[C@H](C(=O)OCC)C(=O)O[C@H]2[C@@H](OC)O[C@H](CO)[C@@H](OC(=O)c3c(OC)cccc3OC)[C@@H]2OC1=O -0.964
C=C(CCCC)/C(=C/C[C@H](OC(=O)c1ccncc1)c1ccccc1OCCO)c1cnc2ccccc2c1 -0.0677
CCN(CC)c1ccc(N2CC=CC34O[C@@H]5C=CCCOC(=O)C5[C@H]3C(=O)N(CCCCCCO)[C@@H]4C2=O)cc1 (stereo not given in full) -1.04
COC(=O)[C@@]1(Cc2ccc(OC)cc2)[C@H]2c3cc(C(=O)N4CCCC4)n(CCN4CNCC4=O)c3C[C@H]2CN1C(=O)c1ccccc1 0.818
CCC(CC)C(O)C1C=CC2C(=O)NC(=O)C2N1Nc1ccccn1 (stereo not given) 0.341
O=C(CS)NCCCCCCNC(=O)[C@@H]1C[C@@H]2C(=O)NCC(=O)N2[C@@H]1c1cccc(OCCO)c1 -0.419
